Here are results for 40 molecules from PubChem BioAssay (Tox21).

Records with an inconclusive call do not appear. A call without a number means that no potency is given here. Calls of active or inactive are those of the source. Calls follow the shape of the dose curve; as a rule, active = well fitted cell-killing curve with a large enough effect in the repeat runs; inconclusive = weak or mixed curves, or effect the other way; inactive = no such curve, though single readings can be large or run the other way.
Potency is read from the fitted curve at half-maximal effect.

The nature of this assay: qHTS assay for identifying genotoxic compounds that show differential cytotoxicity against isogenic chicken DT40 cell lines with known DNA damage response pathways - wild type cell line (AID 743012). Also: nearly all actives have a fitted effect of over 60% in size. Conditions: DT40 wild type chicken cells viability, CellTiter-Glo, 40 h; series mostly up to 68.4 µM. The text has this: U.S. Tox21 Program National Center for Advancing Translational Sciences [NCATS] NIH Chemical Genomics Center [NCGC] U.S. Environmental Protection Agency [EPA] National Institutes of Environmental Health Sciences [NIEHS] National Toxicology Program [NTP] U.S. Food and Drug Administration [FDA] Tox21 Assay Overview: DNA repair pathways play a critical role in cellular homeostasis by repairing DNA damage induced by endogenous processes and xenobiotics. Isogenic chicken DT40 cell lines deficient in different DNA repair pathways can be used to identify genotoxic compounds and aid in characterizing the nature of the DNA damage induced. Two DNA repair-deficient cell lines with disrupted genes, Rad54/Ku70 or Rev3, were used to screen the Tox21 10K compound library. Possible genotoxicity was based on the presence of a significant increase in cytotoxicity in one or more of the DNA repair-deficient cell lines compared to that observed in the parental DNA repair-proficient cell line. CellTiter Glo viability assay (Promega, Madison, WI) was used to measure cell viability in these cells after compound treatment. This assay includes the data from the wild type cell line.
Tox21 Assay Protocol Summary: 300 DT40 wild type cells in 5 uL/well were dispensed into white, solid-bottom 1536-well plates using a Multidrop Combi (ThermoFisher Scientific, Waltham, MA) dispenser. After the assay plates were incubated at 37 C/5% CO2 for approximately 0.5 hour, 23 nL of compounds dissolved in DMSO, positive controls or DMSO only was transferred into the assay plate by a pintool work station (Kalypsys, San Diego, CA). The assay plates were incubated at 37 C/5% CO2 for 40 hours. After 5 uL per well of CellTiter-Glo reagent was added into each well of the assay plates, the plates were incubated for 30 min at room temperature and the luminescence intensity of the plates was measured using a ViewLux (PerkinElmer, Shelton, CT) plate reader.
A general note: qHTS replaces the single test concentration by a dilution series.
On to `COC(=O)COc1ccc(Cl)cc1Cl`, for which the Potency entry is “inactive”.
For `CC(=O)CC(c1ccc(Cl)cc1)c1c(O)c2ccccc2oc1=O` (stereo not given) the value was “inactive”; for `CN/C(=N\[N+](=O)[O-])NCC1CCOC1` (stereo not given), “inactive”; for `Cc1ccccc1CO[C@@H]1C[C@@]2(C(C)C)CC[C@]1(C)O2`, 43.3 µM (active).
For `CNC(=O)Oc1ccc(N(C)C)c(C)c1` the value was 54.5 µM (active); for `CS(=O)(=O)c1cc(C(F)(F)F)ccc1C(=O)c1cnoc1C1CC1`, “inactive”; for `O=[N+]([O-])c1cc(Cl)c(Cl)c(Cl)c1`, “inactive”.
On to `Cc1nnc2n1-c1sc(CCC(=O)N3CCOCC3)cc1C(c1ccccc1Cl)=NC2`, for which the Potency result is “inactive”.
For `CN(C)CCc1ccc(O)cc1` the value was “inactive”.
The same measure for `COC(=O)C(c1ccccc1)C1CCCCN1` (stereo not given): “inactive”.
The same measure for `O=C(CCCN1CCC(n2c(=O)[nH]c3ccccc32)CC1)c1ccc(F)cc1`: 12.7 µM (active); for `CN(N=O)C(N)=O`: “inactive”.
In the case of `O=C(O)c1cccc(Cl)c1`, the Potency entry was “inactive”.
For `CCC(C)(C)c1cc(-n2nc3ccccc3n2)c(O)c(C(C)(C)CC)c1` the value was “inactive”; for `CCCCOC(=O)c1ccccc1C(=O)O`, “inactive”; for `CC1=C(C(=O)Nc2ccccc2)S(=O)(=O)CCO1`, 15.3 µM (active).
The same measure for `BrCCCCCCBr`: “inactive”; for `CC1(C)COP(Oc2ccccc2)OC1`: “inactive”; for `O=S(=O)(O)C(F)(F)C(F)(F)C(F)(F)C(F)(F)C(F)(F)C(F)(F)F`: “inactive”.
For `CCOP(=S)(Oc1cnc(C(C)(C)C)nc1)OC(C)C` (stereo not given) the value was 54.5 µM (active); for `ClC(Br)Br`, “inactive”; for `CCCCCCI`, “inactive”.
Take `CC(C)[N+](=O)[O-]`: the Potency entry was “inactive”.
For `C=C(C)[C@@H]1CC=C(C=O)CC1` the value was 54.5 µM (active); for `CC(Cl)(Cl)[N+](=O)[O-]`, “inactive”.
For `CC(=O)CCc1ccc2c(c1)OCO2` the value was “inactive”.
For `CCC1(c2ccccc2)C(=O)NC(=O)NC1=O` the value was “inactive”; for `CN1CCN(C(=O)O[C@H]2c3nccnc3C(=O)N2c2ccc(Cl)cn2)CC1`, “inactive”.
As for `[As]#[In]`, the Potency entry was “inactive”.
For `OC(c1ccccc1)(c1ccccc1)C1CCNCC1` the value was 11.4 µM (active); for `CCN(CC)c1nc(C)cc(OP(=S)(OC)OC)n1`, 48.6 µM (active); for `CCCCN(CCCCO)N=O`, “inactive”.
For `O=C(Nc1ccccc1)c1ccccc1I` the value was 48.6 µM (active).
The same measure for `C=CCC1=C(C)[C@@H](OC(=O)[C@@H]2[C@@H](C=C(C)C)C2(C)C)CC1=O`: 15.4 µM (active); for `CCC(Cl)[N+](=O)[O-]` (stereo not given): “inactive”.
Consider `COc1cc(OC)nc(Oc2cccc(Oc3nc(OC)cc(OC)n3)c2C(=O)O)n1`, for which the Potency result was “inactive”.
The same measure for `ClCC(Cl)(Cl)Cl`: “inactive”; for `O=[N+]([O-])c1ccc(CBr)cc1`: “inactive”; for `CSc1ccc(C(=O)C(C)(C)N2CCOCC2)cc1`: 48.6 µM (active).
The same measure for `O=C1c2ccccc2C(=O)c2ccccc21`: “inactive”.
